# Measured values published in the supplement of paper PMC4022240.
# ± gives the standard deviation.
# Experiments:
# Experiment in all cases: peptide microarray binding signal (635 nm), min-max normalized on array (fraction of array maximum); higher = stronger binding
# Details in all cases: peptide region: H2B 17-29
# [1] = target: T1, HaloTag-ATRX ADD domain (163-292)
# T1 chain: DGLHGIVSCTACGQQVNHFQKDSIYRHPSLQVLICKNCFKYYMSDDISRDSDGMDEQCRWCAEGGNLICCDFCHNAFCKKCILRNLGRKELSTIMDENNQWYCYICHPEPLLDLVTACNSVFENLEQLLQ
# Method: (§1)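 Histone 13-mer peptides were synthesized as cellulose conjugates with a C-terminal 20-atom PEG linker and printed in triplicate on nitrocellulose. The sequence given is the unmodified backbone; PTMs (Kme1/2/3, Kac, Sph/Tph, Rme/Rme2a/Rme2s, Rcit) are listed in the label and the 'peptide modifications' condition. Slides were probed at 4 °C for 1 h with biotin-labelled (HQ)5-HaloTag reader fusions (ATRX-ADD, ING2-PHD) then streptavidin-Alexa647, or with rabbit histone antibodies then anti-rabbit Alexa647. The mean 635 nm signal of the triplicate spots was scaled 0-1 between the lowest and highest values on each array.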
# [2] = target: HaloTag-ING2 PHD (mouse Ing2 200-280)
# Method: as §1
# [3] = target: anti-H3K4me3 antibody ab8580
# Method: as §1
# [4] = target: anti-H3K9me3 antibody ab8898
# Method: as §1
# [5] = peptide modifications: H2BK20ac H2BK23ac H2BK24ac H2BK27ac H2BK28ac, binder concentration: 1:2,000 dilution
# [6] = peptide modifications: H2BK20ac H2BK23ac H2BK24ac H2BK27ac H2BK28ac, binder concentration: 1:10,000 dilution
# [7] = peptide modifications: H2BK20ac H2BK23ac H2BK28ac, binder concentration: 1:2,000 dilution
# [8] = peptide modifications: H2BK20ac H2BK23ac H2BK28ac, binder concentration: 1:10,000 dilution
# [9] = peptide modifications: H2BK20ac H2BK24ac H2BK28ac, binder concentration: 1:2,000 dilution
# [10] = peptide modifications: H2BK20ac H2BK24ac H2BK28ac, binder concentration: 1:10,000 dilution
# [11] = peptide modifications: H2BK23ac H2BK24ac, binder concentration: 1:2,000 dilution
# [12] = peptide modifications: H2BK23ac H2BK24ac, binder concentration: 1:10,000 dilution
# [13] = peptide modifications: H2BK20ac H2BK24ac H2BK27ac, binder concentration: 1:2,000 dilution
# [14] = peptide modifications: H2BK20ac H2BK24ac H2BK27ac, binder concentration: 1:10,000 dilution
binder,measurement,setting,value
AVTKAQKKDGKKR [H2B 17-29 A V T Kac A Q Kac Kac D G Kac Kac R],peptide microarray binding signal,"[1]; peptide modifications: H2BK20ac H2BK23ac H2BK24ac H2BK27ac H2BK28ac, binder concentration: 50 nM",0.00442 ± 0.00034
same,peptide microarray binding signal,"[1]; peptide modifications: H2BK20ac H2BK23ac H2BK24ac H2BK27ac H2BK28ac, binder concentration: 500 nM",0.01 ± 0.0008
same,peptide microarray binding signal,"[2]; peptide modifications: H2BK20ac H2BK23ac H2BK24ac H2BK27ac H2BK28ac, binder concentration: 10 nM",0.00871 ± 0.00071
same,peptide microarray binding signal,"[2]; peptide modifications: H2BK20ac H2BK23ac H2BK24ac H2BK27ac H2BK28ac, binder concentration: 100 nM",0.0154 ± 0.0025
same,peptide microarray binding signal,[3]; [5],0.00208 ± 0.00036
same,peptide microarray binding signal,[3]; [6],0.00257 ± 0.0004
same,peptide microarray binding signal,[4]; [5],0.000936 ± 3.8e-05
same,peptide microarray binding signal,[4]; [6],0.00236 ± 0.00011
AVTKAQKKDGKKR [H2B 17-29 A V T Kac A Q Kac K D G K Kac R],peptide microarray binding signal,"[1]; peptide modifications: H2BK20ac H2BK23ac H2BK28ac, binder concentration: 50 nM",0.00429 ± 0.00027
same,peptide microarray binding signal,"[1]; peptide modifications: H2BK20ac H2BK23ac H2BK28ac, binder concentration: 500 nM",0.00667 ± 0.00058
same,peptide microarray binding signal,"[2]; peptide modifications: H2BK20ac H2BK23ac H2BK28ac, binder concentration: 10 nM",0.0115 ± 0.00023
same,peptide microarray binding signal,"[2]; peptide modifications: H2BK20ac H2BK23ac H2BK28ac, binder concentration: 100 nM",0.0129 ± 0.0013
same,peptide microarray binding signal,[3]; [7],0.00221 ± 0.00083
same,peptide microarray binding signal,[3]; [8],0.00097 ± 9.9e-06
same,peptide microarray binding signal,[4]; [7],0.000634 ± 2e-05
same,peptide microarray binding signal,[4]; [8],0.00104 ± 4.3e-05
AVTKAQKKDGKKR [H2B 17-29 A V T Kac A Q K Kac D G K Kac R],peptide microarray binding signal,"[1]; peptide modifications: H2BK20ac H2BK24ac H2BK28ac, binder concentration: 50 nM",0.00815 ± 0.00023
same,peptide microarray binding signal,"[1]; peptide modifications: H2BK20ac H2BK24ac H2BK28ac, binder concentration: 500 nM",0.00795 ± 0.00026
same,peptide microarray binding signal,"[2]; peptide modifications: H2BK20ac H2BK24ac H2BK28ac, binder concentration: 10 nM",0.00853 ± 0.00032
same,peptide microarray binding signal,"[2]; peptide modifications: H2BK20ac H2BK24ac H2BK28ac, binder concentration: 100 nM",0.0068 ± 0.00034
same,peptide microarray binding signal,[3]; [9],0.00196 ± 0.00041
same,peptide microarray binding signal,[3]; [10],0.002054 ± 1.9e-05
same,peptide microarray binding signal,[4]; [9],0.0013 ± 0.00012
same,peptide microarray binding signal,[4]; [10],0.001614 ± 1.6e-05
AVTKAQKKDGKKR [H2B 17-29 A V T K A Q Kac Kac D G K K R],peptide microarray binding signal,"[1]; peptide modifications: H2BK23ac H2BK24ac, binder concentration: 50 nM",0.00605 ± 0.00096
same,peptide microarray binding signal,"[1]; peptide modifications: H2BK23ac H2BK24ac, binder concentration: 500 nM",0.00486 ± 0.0017
same,peptide microarray binding signal,"[2]; peptide modifications: H2BK23ac H2BK24ac, binder concentration: 10 nM",0.00543 ± 0.00017
same,peptide microarray binding signal,"[2]; peptide modifications: H2BK23ac H2BK24ac, binder concentration: 100 nM",0.00347 ± 0.00023
same,peptide microarray binding signal,[3]; [11],0.000566 ± 8.2e-05
same,peptide microarray binding signal,[3]; [12],0.00257 ± 0.00026
same,peptide microarray binding signal,[4]; [11],0.000951 ± 7.5e-05
same,peptide microarray binding signal,[4]; [12],0.00115 ± 4.1e-05
AVTKAQKKDGKKR [H2B 17-29 A V T Kac A Q K Kac D G Kac K R],peptide microarray binding signal,"[1]; peptide modifications: H2BK20ac H2BK24ac H2BK27ac, binder concentration: 50 nM",0.00335 ± 0.0001
same,peptide microarray binding signal,"[1]; peptide modifications: H2BK20ac H2BK24ac H2BK27ac, binder concentration: 500 nM",0.00514 ± 0.00021
same,peptide microarray binding signal,"[2]; peptide modifications: H2BK20ac H2BK24ac H2BK27ac, binder concentration: 10 nM",0.0031 ± 0.00013
same,peptide microarray binding signal,"[2]; peptide modifications: H2BK20ac H2BK24ac H2BK27ac, binder concentration: 100 nM",0.00255 ± 0.00012
same,peptide microarray binding signal,[3]; [13],0.00289 ± 0.00021
same,peptide microarray binding signal,[3]; [14],0.00143 ± 2.4e-05
same,peptide microarray binding signal,[4]; [13],0.000649 ± 5.6e-05
same,peptide microarray binding signal,[4]; [14],0.0011 ± 1.1e-05
